# Tests used:
# Details in all cases: concentration: 1 μM, replicates: in singlicate; n = 1
# STK16 = test system: STK16
# STK33 = test system: STK33
# STK35 = test system: STK35
# STK36 = test system: STK36
# STK39 = test system: STK39
# SYK = test system: SYK
# SgK110 = test system: SgK110
# TAK1 = test system: T1, TAK1
# T1 construct: gene MAP3K7
# TAOK1 = test system: TAOK1
# TAOK2 = test system: TAOK2
# TAOK3 = test system: TAOK3
# TBK1 = test system: TBK1
# TEC = test system: TEC
# TESK1 = test system: TESK1
# TGFBR1 = test system: TGFBR1
# TGFBR2 = test system: TGFBR2
# TIE1 = test system: TIE1
# TIE2 = test system: T2, TIE2
# T2 construct: gene TEK
# TLK1 = test system: TLK1
# TLK2 = test system: TLK2
# 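Note: KINOMEscan kinase panel screen.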
SMILES,%Inh (STK16) [%],%Inh (STK33) [%],%Inh (STK35) [%],%Inh (STK36) [%],%Inh (STK39) [%],%Inh (SYK) [%],%Inh (SgK110) [%],%Inh (TAK1) [%],%Inh (TAOK1) [%],%Inh (TAOK2) [%],%Inh (TAOK3) [%],%Inh (TBK1) [%],%Inh (TEC) [%],%Inh (TESK1) [%],%Inh (TGFBR1) [%],%Inh (TGFBR2) [%],%Inh (TIE1) [%],%Inh (TIE2) [%],%Inh (TLK1) [%],%Inh (TLK2) [%]
O=C(Nc1ccc2c(c1)OCO2)NC1CCN(c2ccnc(Nc3ccc(F)cc3)n2)C1 (stereo not shown) [GSK1379724],30,0,0,0,10,16,14,0,0,0,0,0,7,32,28,0,0,0,0,0
Cc1cc(N2Cc3ccccc3C2)nc(Nc2ccc(S(=O)(=O)N3CCOCC3)cc2)n1.Cl [GSK1669917],0,0,0,4,0,35,0,0,0,0,0,30,0,12,0,0,0,0,2,0
O=C(O)COc1ncnc2cc(-c3ccc4[nH]ncc4c3)sc12,12,0,0,0,0,0,0,28,0,0,0,11,0,13,10,18,24,21,22,0
COc1cc(Nc2nccc(N3CCC(NC(=O)Nc4cc(C)ccc4C)C3)n2)cc(OC)c1OC (stereo not shown) [GSK1379762],57,3,3,0,16,0,0,0,0,0,0,18,14,0,8,0,49,2,0,0
COC(=O)c1c(-c2ccccc2)c2cc(C(=O)O)ccc2c(=O)n1Cc1ccccc1,22,0,0,5,0,0,14,0,14,20,0,6,0,0,21,8,0,18,10,0
CCn1c(-c2cccnc2O)nc2cnccc21 [SB-736715],0,0,0,0,0,0,0,0,0,0,0,0,0,0,0,0,0,6,0,0
NC(=O)c1nnc2ccccc2c1N,2,11,10,0,27,1,0,19,20,28,3,40,0,6,1,0,14,98.7,14,0
O=C(Nc1n[nH]c2cc(-c3cccc(F)c3F)ccc12)C1CC1 [SB-733894],12,0,0,9,0,0,17,48,23,0,16,18,4,8,1,14,0,17,0,5
Cl.O=C(Nc1cccc(-c2nn3ncccc3c2-c2ccnc(Nc3cccnc3)n2)c1)c1c(F)cccc1F [GSK312879],3,0,0,96.7,17,3,0,0,5,0,7,0,13,0,0,0,34,1,0,0
COc1ccccc1-c1ccc2c(NC(=O)C3CC3)n[nH]c2n1 [SB-711239],28,20,0,6,18,20,14,0,0,0,0,26,0,8,14,1,6,11,0,2
CCn1c(-c2ccccn2)nc2cnccc21 [SB-736398],0,0,1,0,31,0,15,0,0,33,0,0,0,0,21,10,0,0,0,0
